IL1B secr inh = blocks inflammasome-driven IL-1 beta release. THP-1 LPS/ATP IL-1B secretion, AlphaLISA, 16 h; hits give low values. activity change, % at 57.5 µM. 4.7% of 360,000 active. AID 743279; in the data active = activity change below about -50%; inconclusive = mostly about -30% to -49%
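Secreted IL-1B measured by AlphaLISA bead assay after 16 h compound exposure of THP-1 cells; compounds (final up to 57.5 uM) added 1 h before LPS (250 ng/mL) and ATP (1.25 mM) stimulation; lower signal means less secretion.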
DT40 TDP1 CPT = growth inhibition of DT40 Tdp1-/-;hTDP1 cells with camptothecin (screen for TDP1 inhibitors); Potency, µM (series often up to 46.2 µM), inactives show top-dose activity change, negative = growth inhibition, usual class: inhibitors; AID 686979; chicken DT40 Tdp1-/-;hTDP1 cells + 20 nM CPT, ATP luminescence, 48 h; 12% of 420,000 active; also: potency is read from the fitted curve at half-maximal effect; nearly all actives have a fitted effect of over 55% in size
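Cell growth measured by CellTiter-Glo luminescence after a minimum 48 h, 37 C compound exposure with 20 nM CPT in Tdp1-knockout DT40 cells stably expressing hTDP1, seeded 400/well; qHTS titration format.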
HT1080NT lethal = kills 2HG-producing HT-1080-NT fibrosarcoma cells; HT-1080-NT fibrosarcoma viability, CellTiter-Glo ATP luminescence, 48 h; Potency, µM (doses to about 46.1 µM), without a hit: at the highest dose activity, negative = less viability, usual class: cytotoxic; 1.6% of 360,000 active;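 also: NT is the 2HG producing partner of a matched IDH1 knockdown line; potency is read from the fitted curve at half-maximal effect; 0% = DMSO-treated cells and -100% = media-only wells without cells; nearly all actives have a fitted effect of over 55% in size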
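Read-out is CellTiter-Glo luminescence after 10 minutes at room temperature, following 48 hours' compound treatment of HT-1080-NT cells (750 cells/well, RPMI, 5% FBS, 37 degrees C).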
HT1080 IDH1KD tx = kills HT-1080 cells with IDH1 knockdown; HT-1080 IDH1 knockdown viability, ATP luminescence, 48 h; Potency, µM (titrated, usually from 46.1 µM), for inactives: top-dose activity, negative = toxicity, usual class: cytotoxic; 2% of 360,000 active;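 also: potency is read from the fitted curve at half-maximal effect; 0% = DMSO wells and -100% = cell-free medium wells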
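After a 2 h attachment period, IDH1KD HT-1080 cells took pin-transferred compound for 48 h at 37 °C; ATP-based luminescence after 10 min room-temperature reagent incubation reported viability.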
DT40 TDP1 no CPT = qHTS for Inhibitors of human tyrosyl-DNA phosphodiesterase 1 (TDP1): qHTS in cells in absence of CPT; DT40 Tdp1-/- hTDP1 cells, no CPT, ATP luminescence, 48 h; Potency, µM (doses to about 46.2 µM), inactives show at the highest dose activity change, negative = growth inhibition, usual class: inhibitors; 15% of 420,000 active; AID 686978, 2013; also: potency is read from the fitted curve at half-maximal effect; nearly all actives have a fitted effect of over 55% in size
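Growth kinetics read by CellTiter-Glo luminescence after ≥48 hr at 37 °C. Cells: DT40 Tdp1-/- stably carrying human TDP1, 400 per well, compound exposure in the absence of CPT (DMSO vehicle).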
* hit, by the source's call; u = inconclusive; x = not tested or not shown; [ ] = remark or other dose. Only some compounds are listed: those with a hit (about 19% of all), similar ones and a draw of the others. Unless noted, calls follow the shape of the dose curve; as a rule, active = well fitted curve in the direction sought with a large enough effect; inconclusive = small, poorly fitted or top-dose-only effect, or another doubt; inactive = no such curve, though single readings can be large; an effect the other way counts as inactive or inconclusive. Unless noted, % is scaled to controls: 0 for no effect and ±100 for the full control effect.

SMILES	IL1B secr inh	DT40 TDP1 CPT	HT1080NT lethal	HT1080 IDH1KD tx	DT40 TDP1 no CPT
COc1ccc(CNCCC(c2ccc(OC(C)C)cc2)c2ccccc2OC)cc1OC (configuration not stated)	x	8.2µM*	14.6µM*	18.4µM*	10.3µM*
O=C(c1ccc(N2CCOCC2)c([N+](=O)[O-])c1)N1CCN(Cc2ccccc2)CC1	0.1	-29.1%	-7.3%	-10.6%	u
CCS(=O)(=O)c1ncc(Cl)c(C(=O)NCc2ccccc2)n1	x	u	x	x	2.31µM*
COc1ccccc1-c1nc(C#N)c(N2CCCCCC2)o1	-18.3	-18.3%	0.3%	2.9%	-29.3%
CCc1ccc(CNC(=O)c2ccc3nc(SCc4ccc(F)cc4)n(C)c3c2)cc1	x	14.6µM*	x	x	20.6µM*
CC(Nc1nc(-c2cccc(Br)c2)cs1)c1nc2cc(Cl)c(N3CCCCC3)cc2n1CCOCCO (configuration not stated)	-54.8*	u	u	u	u
CCC(C)OC(=O)C1=C(C)NC(=O)CC1c1ccccc1OC (configuration not stated)	-18.5	8.2µM*	-5.2%	-2.3%	10.3µM*
CC(=O)CS(=O)(=O)c1ccc(Oc2ccc(S(=O)(=O)CC(C)=O)cc2)cc1	7.4	u	6.9%	4.6%	u
Cc1cc(Oc2nc3c(C)cccn3c(=O)c2/C=C(\C#N)S(=O)(=O)c2ccc(Cl)cc2)ccc1Cl	-10.2	u	0.3%	-0.1%	23.1µM*
Cn1c(CO)c(-c2ccccc2)c2cc([N+](=O)[O-])ccc21	0.0	-18.7%	u	u	u
CC(Oc1ccc(Cl)cc1Cl)c1nc(-c2ccc(NC(=O)c3ccco3)cc2)no1 (configuration not stated)	-10.5	23.1µM*	-10.3%	-20.6%	16.4µM*
COc1ccccc1CNc1nc(C)c(C(C)=O)s1	-1.4	20.6µM*	-3.3%	-5.9%	16.4µM*
CCCCCCCCNCCS(=O)(=O)NCc1ccc(OC)cc1	-50.3*	u	-7.1%	-10.3%	u
CCCn1c(=S)[nH]c2cc(C(=O)N3CCN(C(=O)OCC)CC3)ccc2c1=O	49.5	-23.9%	-7.0%	-1.3%	-4.5%
COc1cc2c(cc1OC)CN(c1nc(CN3CCCCC3)nc3sc4c(c13)CCCC4)CC2	-10.8	u	4.7%	2.5%	u
Cc1ccc2c(c1)N(C(=O)CCC(=O)N1CCN(c3cccc(C)c3C)CC1)CCO2	-8.2	16.4µM*	u	-28.9%	18.4µM*
CCOC(=O)c1cnc2c(C(F)(F)F)cccc2c1N1CCN(C)CC1	-12.4	-7.9%	-24.1%	-26.3%	-23.0%
CNc1ccc(/C=C/C(=O)c2ccc3c(c2)OCCO3)cc1[N+](=O)[O-]	-0.6	u	-23.7%	-21.3%	u
Fc1ccc(-c2nnc(CN3CCN(c4ncc(C(F)(F)F)cc4Cl)CC3)o2)cc1	-17.2	13µM*	-20.3%	u	14.6µM*
CCN(CC)c1ccc(NC(=O)c2ccccc2F)cc1S(=O)(=O)Nc1ccccc1OC	-5.1	u	2.9%	-8.0%	u
COc1ccc(C(=O)N2CCOC23CCN(c2ncccn2)CC3)cc1	-22.3	-3.8%	2.4%	-3.8%	-30.6%
c1cncc(CSc2ccc(-c3ccc4c(c3)OCO4)nn2)c1	-51.1*	u	-23.2%	u	16.4µM*
CC(C)CC(NC(=O)C1CCCN1C(=O)OC(C)(C)C)C(=O)NCC(N)=O (configuration not stated)	5.8	0.5%	-0.1%	2.3%	-13.6%
O=C(N/N=C/C=C/c1ccccc1)NC1CCCCC1	-23.3	18.4µM*	-4.1%	-5.3%	18.4µM*
NC1=NC(c2cn(-c3ccccc3)nc2-c2cccs2)n2c(nc3ccccc32)N1 (configuration not stated)	-7.8	u	18.4µM*	u	-1.2%
SMILES	IL1B secr inh	DT40 TDP1 CPT	HT1080NT lethal	HT1080 IDH1KD tx	DT40 TDP1 no CPT
CC(NC(=O)CN(c1ccc(Cl)cc1)S(C)(=O)=O)c1ccccc1 (configuration not stated)	-8.8	4.6%	5.7%	6.7%	4.7%
CCc1ccc(-n2c(=O)c3sc4ccccc4c3n(CC(=O)NC3CCCCC3)c2=O)cc1	x	3.2%	x	x	u
CC1=NN(C(=O)c2ccco2)C(O)(c2ccccc2)C1 (configuration not stated)	5.3	1.03µM*	-19.8%	-14.0%	0.92µM*
O=C(CCc1cn(Cc2ccccc2Cl)c2ccccc12)NC1CCCCC1	x	u	x	x	16.4µM*
COc1ccc(C(=O)N2[C@@H](C(C)C)COc3cc(Br)ccc3S2(=O)=O)cc1	6.1	18.4µM*	-21.6%	u	u
COC(=O)c1c(-c2ccc(Cl)cc2)noc1N1CCN(c2cc(C)ccc2C)CC1	x	14.6µM*	x	x	20.6µM*
COC1=CC(=O)C(O)=C/C1=C\C=C\c1ccccc1	x	2.59µM*	x	x	4.61µM*
CC(C)N1C(=O)CCC1C(=O)NCc1ccccc1Cl (configuration not stated)	-3.5	9.3%	3.9%	4.8%	-18.7%
Cc1cc(OCC[N+]2(C)CCCCC2)nc2ccccc12	4.4	u	13.8%	6.2%	20.6µM*
C/C=N\NC(=O)CNC(=O)CNC(=O)c1ccccc1	-9.1	13.8%	10.8%	u	-8.9%
COc1ccc(-c2nn(CC(=O)N(C)C)c(=O)c3ccccc23)cc1	9.6	-6.1%	-2.9%	1.7%	-14.2%
CCCCC1CC(CSC(=N)N)OC1=O (configuration not stated)	-13.0	u	26.0%	21.9%	u
Cc1ccc(NC(=O)CN2CCN(C3CCCCC3)C(=O)C2=O)cc1	x	-26.5%	x	x	-17.0%
C#CCN(C[C@@H]1[C@@H](OC(=O)NCc2ccco2)[C@@H](OC(=O)NCc2ccco2)Cn2c(=O)n(CCCCCC)c(=O)n21)S(=O)(=O)c1ccc(C)cc1	-77.3*	14.6µM*	-2.8%	-5.8%	9.2µM*
CCC1CN(CCC(=O)NC2CCOC(C)(C)C2)Cc2cc(OC)ccc2O1 (configuration not stated)	x	3.6%[9.04 µM]	x	x	-5.4%
COc1ccc(-c2csc(N(CCCN(C)C)C(=O)c3ccc(Br)cc3)n2)cc1	-76.2*	20.6µM*	20.6µM*	20.6µM*	20.6µM*
Cc1ccc(-c2cc(NC(=O)CCl)n(-c3ccccc3)n2)cc1	-98.7*	-90.5%	u	u	7.31µM*
Cc1nnc(SCc2cc(=O)[nH]c(/N=C(\N)Nc3ccccc3Sc3ccccc3)n2)s1	24.9	-4.8%	7.2%	0.0%	-3.4%
COc1ccccc1Oc1coc2cc(OCC(N)=O)ccc2c1=O	1.4	-1.3%	8.9%	-0.5%	2.8%
CCOC(=O)c1nnn2c1nc(Nc1cccc(C(F)(F)F)c1)c1ccccc12	x	10.3µM*	25.5%	19.3%	5.8µM*
CCC(O)(CC)C(=O)NN(C(=O)CCl)c1ccccc1	-81.6*	13µM*	0.1%	u	14.6µM*

Screening data from PubChem BioAssay.
